The text below walks through data of PubChem BioAssay (Tox21).

Unmarked numbers belong to inactive results. Results filed as inconclusive are left out. A call without a number means that no potency is given here. Active and inactive are the calls of the source. Calls come from the whole dose curve.

Chain of Estrogen receptor (Homo sapiens) (P03372 whole entry, looked up): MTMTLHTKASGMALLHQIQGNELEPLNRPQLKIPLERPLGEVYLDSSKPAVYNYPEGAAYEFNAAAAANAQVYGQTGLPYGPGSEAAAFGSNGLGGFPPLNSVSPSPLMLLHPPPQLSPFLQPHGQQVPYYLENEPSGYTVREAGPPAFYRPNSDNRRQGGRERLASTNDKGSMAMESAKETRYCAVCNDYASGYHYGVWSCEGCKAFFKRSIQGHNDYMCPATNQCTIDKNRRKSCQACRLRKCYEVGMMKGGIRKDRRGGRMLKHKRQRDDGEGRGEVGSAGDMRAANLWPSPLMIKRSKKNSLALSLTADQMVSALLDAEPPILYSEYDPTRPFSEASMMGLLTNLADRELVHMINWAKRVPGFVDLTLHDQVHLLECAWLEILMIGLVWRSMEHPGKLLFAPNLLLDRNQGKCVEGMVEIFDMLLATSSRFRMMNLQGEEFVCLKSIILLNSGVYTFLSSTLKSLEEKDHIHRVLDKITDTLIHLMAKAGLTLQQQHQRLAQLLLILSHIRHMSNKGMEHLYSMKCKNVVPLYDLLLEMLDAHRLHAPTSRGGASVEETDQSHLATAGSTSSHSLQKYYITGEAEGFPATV

The target of the first assay is Estrogen receptor (Homo sapiens) (UniProt P03372). Kind of assay: qHTS assay to identify small molecule agonists of the estrogen receptor alpha (ER-alpha) signaling pathway in the presence of an antagonist (AID 1259383). Note: top concentration of the series differs between compounds; nearly all actives have a fitted effect of over 15% in size. To be noted: VM7Luc4E2 cells, ERE-luciferase, +ICI-182,780, 22 h; series mostly up to 92.4 µM. In a few lines:
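Luciferase luminescence (ONE-Glo, 30min at room temperature) measured in VM7Luc4E2 cells after 22hr compound exposure at 15 concentrations, with 10.0nM ICI-182,780 final present; cells express endogenous ER-alpha and carry four EREs upstream of luciferase.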
For orientation: qHTS replaces the single test concentration by a dilution series.
Take `CN(C)c1ccc(N)cc1`: the Potency result is “inactive”.

`O=C(Cl)c1ccccc1F`: the Potency entry is “inactive”.

Take `CN/C(=N\[N+](=O)[O-])NCc1cnc(Cl)s1`: the Potency entry was “inactive”.

As to `CC(C)C(Br)C(=O)NC(N)=O` (stereo not given), the Potency result was “inactive”.

On to `O=[N+]([O-])c1ccccc1-c1ccccc1`, for which the Potency entry is “inactive”.

`CNC(=O)/C=C(\C)OP(=O)(OC)OC`: the Potency entry was “inactive”.

With `O=S(=O)(O)F`, the Potency result was “inactive”.

On to `Cc1c([N+](=O)[O-])cc2c(c1[N+](=O)[O-])C(C)(C)CC2(C)C`, for which the Potency result was “inactive”.

On to `Cc1cccc(Cc2cnc[nH]2)c1C`, for which the Potency result was “inactive”.

System in another assay: not listed separately
Kind of assay: qHTS assay to identify small molecule agonists or antagonists of the thyroid stimulating hormone receptor (TSHR) signaling pathway - wild type cell line counter screen (AID 1259384). To be noted: HEK293 wild type, cAMP HTRF counter-screen; series mostly up to 92.4 µM. In a few lines: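 Counter screen in untransfected Hek293: compounds (15-point titration, triplicate) plus phosphodiesterase inhibitor Ro20-1724 added after 18 h plating; 30 min RT. Intracellular cAMP via competitive d2/cryptate immunoassay, 1 h incubation.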
As to `ClC(Cl)C(Cl)(Cl)Cl`, the Potency result is “inactive”.

Turning to `Cc1ccc([N+](=O)[O-])[c]2c1[O][Hg]2`, the Potency entry was “inactive”.

In the case of `Clc1ccc(C2(Cn3cncn3)OCCO2)c(Cl)c1`, the Potency entry is “inactive”.

Turning to `CCCCCCCCCCCCCCn1cc[n+](C)c1`, the Potency entry was “inactive”.

On to `S=C=NCCc1ccccc1`, for which the Potency result was “inactive”.

Turning to `CC(C)N(C(=O)SC/C(Cl)=C/Cl)C(C)C`, the Potency result was “inactive”.

`CCN(CC)CCc1c[nH]c2ccccc12`: the Potency entry is “inactive”.

Regarding `CCC1COC(Cn2cncn2)(c2ccc(Cl)cc2Cl)O1` (stereo not given), the Potency result was “inactive”.

Consider `CCC(C)c1cccc(C(C)CC)c1O` (stereo not given), for which the Potency entry is “inactive”.

Consider `CCCCc1ccccc1`, for which the Potency result is “inactive”.

Consider `CC(Cc1ccc(OCC(=O)O)cc1)NCC(O)c1csc(C(F)(F)F)n1` (stereo not given), for which the Potency entry was “inactive”.

Turning to `CCC[CH2][Sn]([CH2]CCC)([CH2]CCC)[O][Sn]([CH2]CCC)([CH2]CCC)[CH2]CCC`, the cAMP activity change was 1.6% [at 8.39 µM, active compounds read high].

For the compound `COc1ccc2c(c1OC)C(=O)O[C@@H]2[C@H]1c2cc3c(cc2CCN1C)OCO3`, the Potency entry was “inactive”.

With `C=CCOC(=O)c1ccccc1N`, the Potency entry was “inactive”.

For the compound `CC1(C)[C@H](/C=C2\CCSC2=O)[C@@H]1C(=O)OCc1coc(Cc2ccccc2)c1`, the Potency entry was “inactive”.

For the compound `C[C@]12CC[C@H]3[C@@H](CCC4=CC(=O)CC[C@@H]43)[C@@H]1CC[C@@H]2OC(=O)CCc1ccco1`, the Potency entry was “inactive”.

With `O=[N+]([O-])c1ccc(CCl)cc1`, the Potency entry was “inactive”.

Turning to `COc1cnc(OC)n2nc(NS(=O)(=O)c3c(OCC(F)F)cccc3C(F)(F)F)nc12`, the Potency result is “inactive”.

Regarding `Nc1ccccc1-c1ccccc1`, the Potency entry was “inactive”.

For `COC(=O)/C=C(\C)OP(=O)(OC)OC`, the Potency entry is “inactive”.

For the compound `O=C(Cl)c1ccccc1F`, the Potency result was “inactive”.

Consider `CC(C)C(Br)C(=O)NC(N)=O` (stereo not given), for which the Potency entry was “inactive”.

With `CC(C)=CC1C(C(=O)OC(C#N)c2cccc(Oc3ccccc3)c2)C1(C)C` (stereo not given), the Potency entry was “inactive”.

For `O=[N+]([O-])c1ccccc1-c1ccccc1`, the Potency entry is “inactive”.

As to `COC(=O)c1ccccc1S(=O)(=O)NC(=O)Nc1nc(C)nc(OC)n1`, the Potency entry is “inactive”.

For the compound `CNC(=O)/C=C(\C)OP(=O)(OC)OC`, the Potency entry is “inactive”.

For `C#CCC1=C(C)C(OC(=O)C2C(C=C(C)C)C2(C)C)CC1=O` (stereo not given), the Potency entry was “inactive”.

For the compound `COCCC#N`, the Potency result is “inactive”.

Regarding `O=S(=O)(O)F`, the Potency result is “inactive”.

In the case of `Cc1c([N+](=O)[O-])cc2c(c1[N+](=O)[O-])C(C)(C)CC2(C)C`, the Potency result was “inactive”.

In the case of `Cc1cccc(Cc2cnc[nH]2)c1C`, the Potency entry was “inactive”.
